Measurements: PubChem BioAssay (NCATS)
Inconclusive results are not listed. A call without a number means that no potency is given here. A number with no mark means an inactive call. The source made the active and inactive calls. The call rests on the fitted dose curve; in most records, active means well fitted inhibition curve with a large enough effect; inconclusive means small, poorly fitted or top-dose-only effect; inactive means flat fitted curve, though single readings scatter.

What was measured:
Assay in all cases: qHTS assay to identify novel small-molecules to repurpose for Merkel cell carcinoma treatment (AID 1296009); further: nearly all actives have a fitted effect of over 60% in size
Settings in all cases: MCC and control cell lines, CellTiter-Glo viability, 72 h; series mostly up to 46 µM
MCC-26 = tested on: MCC-26
How it was run: (§1)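 Viability readout: ATP luminescence (CellTiter-Glo) after 72 hr drug exposure at 37 degree celsius. Dose-response format was 8 points for NPC and 11 points for MIPE; data normalized to in-plate controls.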

MKL-1 = tested on: MKL-1
How it was run: as §1

MKL-2 = tested on: MKL-2
How it was run: as §1

UISO = tested on: UISO
How it was run: as §1

WaGa = tested on: WaGa
How it was run: as §1
Potency means the concentration at half of the fitted maximal effect.

Structure (SMILES)	Potency (MCC-26)	Potency (MKL-1)	Potency (MKL-2)	Potency (UISO)	Potency (WaGa)
CN1CCC[C@H]1CCO[C@](C)(c1ccccc1)c1ccc(Cl)cc1	inactive	inactive	inactive	inactive	inactive
C=CC[N+]1([C@H]2C[C@H]3[C@@H]4CC[C@H]5C[C@H](O)[C@@H](N6CCOCC6)C[C@]5(C)[C@@H]4CC[C@]3(C)[C@H]2OC(C)=O)CCCC1	inactive	inactive	inactive	inactive	inactive
O=C(O)C1=NC(C(=O)O)CC(C=CN2c3cc(O)c(OC4OC(CO)C(O)C(O)C4O)cc3CC2C(=O)O)=C1 (stereo not given)	inactive	inactive	inactive	inactive	inactive
C[C@H]1[C@H](O)O[C@@H]2O[C@@]3(C)CC[C@@H]4[C@H](C)CC[C@@H]1[C@@]24OO3	inactive	16.6 µM (active)	10.5 µM (active)	2.96 µM (active)	9.35 µM (active)
CCC(=C(c1ccc(O)cc1)c1ccc(OCCNC)cc1)c1ccccc1	inactive	inactive	inactive	inactive	inactive
CC(C)CN(C[C@H](O)[C@H](Cc1ccccc1)NC(=O)O[C@H]1CCOC1)S(=O)(=O)c1ccc(N)cc1	inactive	inactive	inactive	inactive	inactive
CC=C1C2C=C(C)CC1(N)c1ccc(=O)[nH]c1C2 (stereo not given)	inactive	inactive	inactive	inactive	inactive
CCCCCCCCCCCCCC(=O)N[C@H](CO)[C@H](O)c1ccc([N+](=O)[O-])cc1	inactive	inactive	inactive	inactive	inactive
CN1CC(=O)N2C(Cc3c([nH]c4ccccc34)[C@H]2c2ccc3c(c2)OCO3)C1=O (stereo not given in full)	inactive	inactive	inactive	inactive	inactive
CC1(C)[C@H]2CC[C@]3(C)[C@@H](C(=O)C=C4[C@@H]5C[C@@](C)(C(=O)O)CC[C@]5(C)CC[C@]43C)[C@@]2(C)CC[C@@H]1O	inactive	inactive	inactive	inactive	inactive
CCOC(=O)[C@H]1O[C@H]1C(=O)N[C@@H](CC(C)C)C(=O)NCCC(C)C	inactive	inactive	inactive	inactive	inactive
CN(C)c1ccccc1CN1CCCN(Cc2ccccc2N(C)C)C1c1ccncc1	inactive	inactive	inactive	inactive	inactive
CCOC(=O)c1c(CSc2ccccc2)n(C)c2cc(Br)c(O)c(CN(C)C)c12	inactive	inactive	inactive	inactive	inactive
O=C1CN2Cc3c(ccc(Cl)c3Cl)N=C2N1	inactive	inactive	inactive	inactive	inactive
CCNC(=O)Nc1ccc(Oc2ncnc(N)c2C=NOC)cc1Cl	inactive	inactive	inactive	inactive	inactive
Cc1ccc2c(c1)c1c(n2CCc2ccc(C)nc2)CCN(C)C1	inactive	inactive	inactive	inactive	inactive
Cn1c(=O)c(Oc2ccc(F)cc2F)cc2cnc(NC3CCOCC3)nc21	inactive	inactive	inactive	inactive	inactive
CC(C)c1onc(-c2c(Cl)cccc2Cl)c1COc1ccc(C=Cc2cccc(C(=O)O)c2)c(Cl)c1	inactive	inactive	inactive	inactive	inactive
COc1cc(N2CCN(C)CC2)ccc1Nc1nc(N)c(C(=O)c2c(Cl)cccc2Cl)s1	inactive	inactive	inactive	inactive	inactive
O=C(NCCCCN1CCOCC1)c1cc2ccccc2o1	inactive	inactive	inactive	inactive	inactive
CC[C@H](C)C(=O)O[C@H]1C[C@H](O)C=C2C=C[C@H](C)[C@H](CC[C@@H](O)C[C@@H](O)CC(=O)O)[C@H]21	inactive	inactive	inactive	inactive	inactive
CC(C)[C@H](O)C(=O)N[C@@H](C)C(=O)N[C@@H]1C(=O)N(C)CCc2ccccc21	inactive	inactive	inactive	inactive	inactive
COc1cc2ncn(-c3cc(OCc4ccccc4S(C)(=O)=O)c(C#N)s3)c2cc1OC	inactive	inactive	inactive	inactive	inactive
CCCCC(C=O)NC(=O)C(CC(C)C)NC(=O)OCc1ccccc1 (stereo not given)	inactive	inactive	inactive	inactive	inactive
COc1cc(F)c(C(C)C)cc1-c1ccc(C(F)(F)F)cc1CN1C(=O)O[C@H](c2cc(C(F)(F)F)cc(C(F)(F)F)c2)[C@@H]1C	inactive	inactive	inactive	inactive	inactive
O=C(O)C1=CO[C@@H](O[C@@H]2O[C@H](CO)[C@H](O)[C@H](O)[C@H]2O)[C@@H]2C(CO)=CC[C@H]12	inactive	inactive	inactive	inactive	inactive
Nc1ncnc2c1ncn2[C@@H]1O[C@H](CO)[C@@H](O)[C@@H]1O	inactive	14.8 µM (active)	1.66 µM (active)	inactive	1.05 µM (active)
